Rows were chosen to be rich in hits. Some 3.1% of all compounds tested hit in one or more screens of this group.
Tau fibril ThT: inhibitors of human tau fibril formation, thioflavin T binding | recombinant tau K18 P301L, heparin-induced fibrillization, ThT fluorescence | P10636 | Potency, µM (top dose mostly 57.4 µM), without a hit: top-dose activity, negative = inhibition, actives largely listed as inhibitors | actives 2.1% (n = 270,000) | AID 1460; also: nearly all actives have a fitted effect of over 55% in size
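K18 P301L tau (15 uM + 0.24 uM Alexa 594-tagged), heparin 20 uM, NaOAc pH 7, 6 h 37 C; ThT 30 uM, 1 h RT, ex 450/em 510 nm.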
Tau fluor cs: counter-screen for tau fibril formation inhibitors | tau K18 P301L (four-repeat tau fragment) Alexa594 fluorescence, heparin fibrillization | Potency, µM (doses to about 57.7 µM), without a hit: top-dose activity change, negative = decrease | actives 0.93% (n = 280,000) | AID 1463; also: nearly all actives have a fitted effect of over 55% in size
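Human K18 P301L tau (15 uM unlabeled plus 0.24 uM Alexa 594-labeled, final) in 100 mM sodium acetate pH 7 was mixed with compound and 20 uM heparin and incubated 6 hr at 37 C.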
Tau FP inhib: tau fibrillization inhibition (FP); P10636; K18 P301L tau heparin fibrillization, Alexa594 FP, 6 h; Potency, µM (series often up to 57.7 µM), for the others: top-dose activity, negative = inhibition, hits mostly inhibitors; actives 0.39% (n = 280,000); AID 1468; also: nearly all actives have a fitted effect of over 55% in size
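Human tau K18 […] P301L fragment, 15 uM unlabeled plus 0.24 uM Alexa 594-labeled tau (final), with compound and 20 uM heparin in 100 mM sodium acetate pH 7; 6 hr at 37 C, then Alexa 594 FP read.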
TexasRed fluor: alters Texas Red total fluorescence, flagging assay interference | TRb/SRC2 Texas Red total fluorescence interference | Potency, µM (highest dose often 106 µM), without a hit: top-dose fluorescence change, negative = quenching | actives 0.29% (n = 280,000) | AID 1479; active = well fitted curve in either direction with a large enough effect; inconclusive = small, poorly fitted or top-dose-only effect
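Human TRb ligand-binding domain at 0.6 uM with 20 nM Texas Red SRC2 peptide in Tris buffer containing 1 uM T3 and 5% DMSO, incubated with compound 5 h at ambient temperature. Total fluorescence (555/632 nm) calculated as parallel + 2 × perpendicular.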
TRb SRC2 PPI: disrupts binding of human TR beta to SRC2; P10828; TRbeta-SRC2 peptide binding, fluorescence polarization; receptor liganded with 1 µM T3; Potency, µM (highest dose often 106 µM), without a hit: at the top dose activity change, negative = inhibition, actives largely listed as inhibitors; actives 0.065% (n = 280,000); AID 1469;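 also: plate controls were bound peptide for no effect and peptide without receptor for full effect; nearly all actives have a fitted effect of over 50% in size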
Target sequence (P10828 whole entry, looked up): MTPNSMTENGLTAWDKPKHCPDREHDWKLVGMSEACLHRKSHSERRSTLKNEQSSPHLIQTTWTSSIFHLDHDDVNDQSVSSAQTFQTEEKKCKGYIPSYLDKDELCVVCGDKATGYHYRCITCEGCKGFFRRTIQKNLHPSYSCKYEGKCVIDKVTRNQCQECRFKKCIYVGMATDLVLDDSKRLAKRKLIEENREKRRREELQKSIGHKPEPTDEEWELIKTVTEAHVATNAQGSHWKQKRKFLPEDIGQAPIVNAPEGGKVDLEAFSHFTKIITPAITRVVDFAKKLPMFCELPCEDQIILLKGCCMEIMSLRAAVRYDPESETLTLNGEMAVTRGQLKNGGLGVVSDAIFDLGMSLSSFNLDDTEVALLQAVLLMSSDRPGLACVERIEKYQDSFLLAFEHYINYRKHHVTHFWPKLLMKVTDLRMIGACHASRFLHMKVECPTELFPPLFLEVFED
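A fluorescence polarization screen tested compounds at multiple concentrations against complex formation between 0.6 uM TRb ligand-binding domain and 20 nM Texas Red SRC2 peptide, with 1 uM T3 present; readout after 5 hr.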
An asterisk follows results filed as active; ? = inconclusive; nt = no result shown; [ ] = another dose, or the depositor's remark. Unless noted, calls follow the shape of the dose curve; as a rule, active = well fitted curve in the direction sought with a large enough effect; inconclusive = small, poorly fitted or top-dose-only effect, or another doubt; inactive = no such curve, though single readings can be large; an effect the other way counts as inactive or inconclusive. Unless noted, % is scaled to controls: 0 for no effect and ±100 for the full control effect; potency is read from the fitted curve at half-maximal effect.

SMILES	Tau fibril ThT	Tau fluor cs	Tau FP inhib	TexasRed fluor	TRb SRC2 PPI
COc1ccc(C2=C(N3CCN(c4cccc(C)c4C)CC3)c3ccccc3C2=O)cc1	?	?	13%	-1%	8%
O=C(Nc1ccc([N+](=O)[O-])cc1)Nc1ccc(N2CCOCC2)c2nonc12	0.89µM*	?	-4%	-4%	?
Cc1cccc(NC(=O)Cn2c(O)c(N=NC(=O)c3ccccc3O)c3ccccc32)c1	16µM*	?	0%	-1%	-1%
O=C(Nc1cccc(C(F)(F)F)c1)Nc1cccs1	?	11µM*[quencher]	?	-15%	5%
CCOC(=O)CN1C(c2ccc(O)cc2)Nc2ccc(Br)cc2C1c1ccccc1 (stereo not given)	?	7.1µM*[quencher]	?	0%	2%
C=C(C)C(=O)OCCC[Si](OC)(OC)OC	nt	nt	nt	3%[201 µM]	2%[201 µM]
CC(=O)OCCCNc1cc(Sc2ccc(Cl)cc2)c2nonc2c1[N+](=O)[O-]	8.9µM*	?	?	7%	-1%
CCc1ccc2oc(C(=O)Nc3nc(-c4ccc(F)cc4)ns3)c(C)c2c1	-15%	-10%	-18%	1%	-2%
Cc1cccc(N2CCN(S(=O)(=O)c3ccc(-c4cnc(C5CC5)o4)cc3)CC2)c1C	10%	-3%	10%	1%	5%
COc1ccccc1CNc1nc2nc(C)c(Cl)c(C)n2n1	-4%	-7%	-7%	0.022µM*[quencher]	-18%[53 µM]
CC(Nc1cccc2ccccc12)C(=O)N/N=C/c1ccc([N+](=O)[O-])cc1 (stereo not given)	?	7.9µM*[quencher]	?	0%	-17%
CC1=NN(c2ccc(Cl)cc2)C(=O)/C1=C\c1cccn1-c1ccc(S(N)(=O)=O)cc1	7.1µM*	11µM*[quencher]	11%	-9%	5%
COc1ccc(N2C=C3C(=O)C(C)(OC(=O)C4CCCC4)C(=O)C=C3C=C2c2ccsc2)cc1 (stereo not given)	13%[11.5 µM]	4%[11.6 µM]	-1%[11.6 µM]	2%[11.2 µM]	6%[11.2 µM]
CCc1ccc(C2Sc3ccccc3NC3=C2C(=O)c2ccccc23)cc1 (stereo not given)	?	2.5µM*[quencher]	?	-2%	-2%
CCOC(=O)c1sc2ncn(CC(=O)Nc3ccc(F)cc3F)c(=O)c2c1C	6%	8%	-4%	-1%	-3%
CC1=C(C)C(=O)N(c2ccccn2)C1=O	-2%	5%	-1%	-1%	-2%
CN(C)c1ccc(/C=N/NC(=O)c2cnc3ccccc3c2)cc1	0.63µM*	-22%	-2%	3%	-1%
Cc1ccc(O)c(CNc2ccccn2)c1	5%	-1%	1%	-4%	1%
O=C(Nc1ccc([N+](=O)[O-])cc1O)Nc1ccccc1Br	nt	nt	nt	1%	4%
COc1ccc(Cl)cc1Nc1nc(-c2sc(NC(=O)C(C)(C)C)nc2C)cs1	?	?	?	-2%	-11%
COc1ccccc1CNC(=O)C1CCN(S(=O)(=O)c2ccc3c(ccn3C)c2)CC1	0%	-12%	-2%	-1%	-10%
Cc1cc(C)n(-c2cc(C(C)(C)C)nc3c(-c4ccccc4)cnn23)n1	-8%	-11%	5%	4%	-2%
Oc1ccc2ccccc2c1/C=N/c1nccs1	?	-8%	-14%	?	35µM*
CS(=O)(=O)NCCNc1ccc(C(F)(F)F)cc1[N+](=O)[O-]	-18%	-2%	-3%	0%	1%
CC(=O)[C@@H]1[C@H]2[C@H](C(=O)[C@H]3OC[C@@H]2O3)[C@H]2C=Cc3ccccc3N21	16µM*	?	?	35µM*[fluorescent]	6%
C[C@H]1C(c2ccccc2)=NN(c2ccccc2)[C@@H]1CO	?	?	?	1%[201 µM]	-2%[201 µM]
CCn1c(=O)c(=O)[nH]c2cc(C(=O)N3CCN(c4ccccc4F)CC3)ccc21	-7%	0%	7%	45µM*[fluorescent]	14%
Oc1ccccc1/C=N/NC(=S)NC1CC2C=CC1C2 (stereo not given)	-1%	?	5%	-1%	1%

From PubChem BioAssay
